Reference: PubChem BioAssay (NCATS)
Records with an inconclusive call do not appear. Entries that show only a call come without a potency. Active and inactive are the calls of the source. Calls come from the whole dose curve; as a rule, active = well fitted inhibition curve with a large enough effect; inconclusive = small, poorly fitted or top-dose-only effect; inactive = no such curve, though single readings can be large or run the other way. Where a SMILES comes first, the peptide text is derived from it. [ ]: non-standard residue; d: D form. Hyp = O=C(O)[CH]1C[CH](O)CN1; Phe(ol) = N[CH](CO)Cc1ccccc1; Iva = CC[C](C)(N)C(=O)O; Aib = CC(C)(N)C(=O)O
Potency is the fitted concentration of half-maximal effect.

The molecules below were run on Zika virus NS2B-NS3 protease (unlinked complex) (assay: Primary screen GU Rhodamine qHTS for Zika virus inhibitors: Unlinked NS2B-NS3 protease assay (AID 1347159; note: nearly all actives have a fitted effect of over 60% in size)). Details: Recombinant ZIKV NS2B-NS3 protease, Rhodamine110 substrate fluorescence; series mostly up to 107 µM.
Method in brief: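 In dose–response format, inhibition of unlinked protease (25 nM) was measured with 1.5 microM bis-peptide Rhodamine110 substrate. Aprotinin served as the intraplate control.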
With `Cc1c(OCc2cccc(-c3ccc(C(=O)O)cc3)c2)cc2c(c1C)C(=O)C(C1CCCC1)C2` (centres undefined) the Potency was 1.78 µM (active).
For `CC1(C)OC[C@H](NC(=O)Nc2ccc(Br)cc2Br)[C@H](c2ccccc2)O1`, the Potency was “inactive”.
`CC[C@@H](Nc1c(Nc2cccc(C(=O)N(C)C)c2O)c(=O)c1=O)c1cc(C(C)C)co1` was tested, and the Potency was 22.4 µM (active).
`C[C@@H](NC(=O)C(=O)c1c[nH]c2ccc([N+](=O)[O-])cc12)c1ccccc1` was tested, and the Potency was “inactive”.
In the case of `Cc1sc2c(c1C)C(c1ccc(Cl)cc1)=N[C@@H](CC(=O)Nc1ccc(OCCOCCOCCOCCNc3cccc4c3C(=O)N(C3CCC(=O)NC3=O)C4=O)cc1)c1nnc(C)n1-2` (some centres undefined), the Potency is reported as “inactive”.
With `C=C1/C(=C/C=C2\CCC[C@]3(C)[C@@H]([C@H](C)/C=C/[C@H](O)C4CC4)CC[C@@H]23)C[C@@H](O)C[C@@H]1O` the Potency was 50.1 µM (active).
`COc1cc2c(c(OC)c1CC=C(C)C)C[C@H](c1ccc(O)c(CC=C(C)C)c1O)CO2` was tested, and the Potency was 17.8 µM (active).
With `CC12CCC3C1C(c1c(cc(O)c(C(=O)c4ccccc4)c1O)O2)C3(C)C` (centres undefined) the Potency was 8.91 µM (active).
In the case of `COc1ccc([C@H](Cc2ccncc2)c2ccccc2)cc1OC1CCCC1`, the Potency is reported as “inactive”.
For `CC[C@H](C)/C=C(C)/C=C/C1=CC2=CC(=O)[C@]3(C)OC(=O)[C@@H](C(C)=O)[C@@H]3C2=CO1`, the Potency was 10 µM (active).
For `O=C(Nc1cccc([N+](=O)[O-])c1)c1cccc(S(=O)(=O)N2CCCCCC2)c1`, the Potency was “inactive”.
For `C[C@@H]1CC[C@@]23CC[C@]4(C)[C@@](C=CC5[C@@]6(C)CC[C@H](O)C(C)(C)C6CC[C@]54C)(OC2=O)C3[C@H]1C` (some centres undefined), the Potency was 6.31 µM (active).
`Cn1cc(C2=C(c3coc4ccccc34)C(=O)NC2=O)c2cc(Br)ccc21` was tested, and the Potency was 25.1 µM (active).
For `Cc1ccc(-c2cn3c4c(sc3n2)CCCC4)cc1`, the Potency was “inactive”.
For `CC(=O)C1=C(O)C=C2Oc3c(C(C)=O)c(O)c(C)c(O)c3[C@]2(C)C1=O`, the Potency was 31.6 µM (active).
With `O=C(Nc1ccn(Cc2ccc(O)cc2C(F)(F)F)n1)c1c(F)cccc1F` the Potency was “inactive”.
With `Cc1ccc(C)c(-c2cc(C(F)(F)F)nn2-c2ccc(S(N)(=O)=O)cc2)c1` the Potency was “inactive”.
For `Cc1c(F)ccc(C(=O)Nc2cc([N+](=O)[O-])ccc2N2CCN(C)CC2)c1Cl`, the Potency was “inactive”.
With `C=C[C@@]1(C)CCC2C(=CCC3[C@]2(C)CCC[C@@]3(C)C(=O)O)C1` (some centres undefined) the Potency was 22.4 µM (active).
With `CCOC(=O)N1CCC(N2CCC[C@@H](NC(=O)c3ccccc3C)C2)CC1` the Potency was “inactive”.
With `CC(=O)OC1CCC2(C)C(CCC3(C)C2CC=C2C4C(C)C(C)CCC4(C)CCC23C)C1(C)C(=O)O` (centres undefined) the Potency was 3.98 µM (active).
In the case of `COc1ccc2nc3n[nH]c(C)c3c(NCCOCCO)c2c1`, the Potency is reported as “inactive”.
With `C#Cc1cccc(Nc2nc3cc(C(=O)O)ccc3c3cncnc23)c1` the Potency was 11.2 µM (active).
In the case of `CC(=O)O[C@H]1[C@H](O)C[C@@]2(C)C(CC[C@]3(C)C2CC=C2C4CC(C)(C)CC[C@]4(C(=O)O)CC[C@]23C)C1(C)C` (some centres undefined), the Potency is reported as 7.94 µM (active).
`C=C(C)[C@@H]1CC=C(COC(=O)NC(=O)c2ncn3c(=O)n(C)nnc23)CC1` was tested, and the Potency was “inactive”.
In the case of `CN(C)CCC(CSc1ccccc1)Nc1ccc(S(=O)(=O)NC(=O)c2ccc(N3CCN(Cc4ccccc4-c4ccc(Cl)cc4)CC3)cc2)cc1[N+](=O)[O-]` (centres undefined), the Potency is reported as 7.94 µM (active).
For `CCOc1ccc(-n2c(C(C)N(Cc3cccnc3)C(=O)Cc3ccc(F)c(C(F)(F)F)c3)nc3ncccc3c2=O)cc1` (centres undefined), the Potency was “inactive”.
For `OC1(CN2CCC(COc3noc4cccc(O[C@@H]5CCOC5)c34)CC2)CCOCC1`, the Potency was “inactive”.
In the case of `COc1ccccc1C(=O)Nc1cccc(NC(=O)c2cccc(C)c2)c1`, the Potency is reported as “inactive”.
With `CC(=O)O[C@@H]1CC[C@@]2(C)C(CC[C@]3(C)C2[C@H](O)C=C2[C@H]4[C@@H](C)[C@H](C)CC[C@]4(C)CC[C@]23C)[C@@]1(C)C(=O)O` (some centres undefined) the Potency was 7.08 µM (active).
In the case of `CCC(C)(NC(=O)C(CCC(N)=O)NC(=O)C1CC(O)CN1C(=O)C(C)(C)NC(=O)C(C)(C)NC(=O)C(CC(C)C)NC(=O)CNC(=O)C(NC(=O)C(C)(C)NC(=O)C(C)(C)NC(=O)C(C)(C)NC(=O)C(Cc1ccccc1)NC(C)=O)C(C)C)C(=O)N1CC(O)CC1C(=O)NC(C)(C)C(=O)NC(CO)Cc1ccccc1` (centres undefined) (Ac-F[Aib][Aib][Aib]VGL[Aib][Aib][Hyp]Q[Iva][Hyp][Aib][Phe(ol)]; configuration not given here), the activity change, negative = inhibition is reported as 8.8% [at 19.1 µM] (inactive).
In the case of `Cc1c(Cl)cccc1S(=O)(=O)Nc1nc(NCCc2ccccc2)nc2c1CN(Cc1ccccc1)CC2`, the Potency is reported as 7.94 µM (active).
With `COC1C(OC(=O)/C=C/C=C/C=C/C=C/C(=O)O)CCC2(CO2)C1C1(C)OC1CC=C(C)C` (centres undefined) the Potency was 8.91 µM (active).
`COC(C)(C)CCn1nc(Nc2c(C)cccc2C)c2cnc(Nc3ccc(OCCN4CCCC4)c(F)c3)nc21` was tested, and the Potency was “inactive”.
With `CC(=O)Nc1cccc(Nc2ncnc(N3CCC(OCc4ccc(OC(F)(F)F)cc4)CC3)n2)c1C` the Potency was “inactive”.
For `C=CC(C)(C)C12CC3C(=O)N4C(CC5(C(C)(C)C=C)c6ccccc6NC45)C(=O)N3C1Nc1ccccc12` (centres undefined), the Potency was “inactive”.
For `CCNC1(C(N)=O)CN(c2nc(C)nc3c(-c4ccc(Cl)cc4)c(-c4ccccc4Cl)nn23)C1`, the Potency was “inactive”.
In the case of `CCC(C)C(=O)Oc1cc(C)ccc1C1(COC(=O)C(C)C)CO1` (centres undefined), the Potency is reported as “inactive”.
In the case of `CCOc1cc(C(C)(C)C)ccc1C1=NC(C)(c2ccc(Cl)cc2)C(C)(c2ccc(Cl)cc2)N1C(=O)N1CCN(CCCS(C)(=O)=O)CC1` (centres undefined), the Potency is reported as “inactive”.
